GSTO1 inh = blocks human GSTO1 in RBBP9 counter-screen. P78417. recombinant GSTO1, activity-based probe fluorescence polarization. inhibition, % at 5.96 µM. 300,000 compounds, 1.1% hits. AID 1974;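 active means inhibition above the campaign mean inhibition plus 3 SD, cut at about 35% in these data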;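 further: 0% = GSTO1-1 with DMSO and 100% = wells lacking GSTO1-1 enzyme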
Target sequence (P78417 whole entry, looked up): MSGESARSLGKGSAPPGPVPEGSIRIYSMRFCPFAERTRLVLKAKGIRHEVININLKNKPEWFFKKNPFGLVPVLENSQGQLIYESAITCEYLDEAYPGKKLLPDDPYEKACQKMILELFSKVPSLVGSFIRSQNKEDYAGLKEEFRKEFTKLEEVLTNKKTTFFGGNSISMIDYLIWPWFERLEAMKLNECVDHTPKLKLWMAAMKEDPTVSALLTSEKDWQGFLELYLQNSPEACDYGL
PME-1 primary = PME-1 (human) inhibition. Q9Y570. recombinant PME-1, FP-Rh probe fluorescence polarization. inhibition, % at 5.9 µM. 320,000 compounds, 0.53% hits. AID 2130;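 active means inhibition above the campaign mean of all compounds plus 3 SD, cut at about 26% in these data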;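 further: competitive labeling of PME-1 active site by serine hydrolase directed probe; 0% = PME-1 with DMSO and 100% = wells lacking PME-1 enzyme; inhibitors block probe labeling so polarization falls and inhibition rises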
Target sequence (Q9Y570 whole entry, looked up): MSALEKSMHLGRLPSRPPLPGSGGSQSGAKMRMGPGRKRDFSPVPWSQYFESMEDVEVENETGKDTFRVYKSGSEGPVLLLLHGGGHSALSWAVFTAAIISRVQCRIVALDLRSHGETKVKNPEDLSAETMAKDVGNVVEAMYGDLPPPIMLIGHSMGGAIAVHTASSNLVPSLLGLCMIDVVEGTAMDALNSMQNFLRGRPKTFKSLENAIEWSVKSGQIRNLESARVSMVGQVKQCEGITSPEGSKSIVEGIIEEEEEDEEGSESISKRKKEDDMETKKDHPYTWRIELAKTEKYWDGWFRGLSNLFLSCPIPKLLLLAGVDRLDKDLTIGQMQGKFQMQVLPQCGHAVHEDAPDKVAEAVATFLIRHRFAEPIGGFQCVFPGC
LYPLA1 inh = LYPLA1 (human) inhibition in PME1 counter-screen; O75608; recombinant LYPLA1, FP-Rh probe fluorescence polarization; inhibition, % at 5.9 µM; 320,000 compounds, 0.16% hits; AID 2174;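 active means inhibition above the mean of all tested compounds plus 3 SD, set per campaign, cut at about 14% in these data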;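 further: inhibitors block serine hydrolase probe labeling of LYPLA1 so polarization falls; 0% = enzyme with DMSO and 100% = wells lacking LYPLA1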
LYPLA2 counter = counter-screen for PME1 inhibitors: inhibitors of human LYPLA2; recombinant LYPLA2, FP-Rh probe fluorescence polarization; inhibition, % at 5.9 µM; 320,000 compounds, 0.38% hits; O95372;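 active means inhibition above the screen-wide mean plus 3 SD, limit set per campaign, cut at about 26% in these data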;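 further: 0% = LYPLA2 with DMSO and 100% = wells lacking LYPLA2 enzyme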
PREPL inh = inhibitors of human prolyl oligopeptidase-like enzyme PREPL; Q4J6C6; recombinant PREPL, fluorescence polarization activity-based probe; inhibition, % at 5.96 µM; 320,000 compounds, 0.68% hits; AID 2751; in the data active means inhibition above about 43%;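 further: 0% = enzyme with DMSO and 100% = wells lacking enzyme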
Fam108B counter = counter-screen for RBBP9 inhibitors: inhibitors of mouse Fam108B; 300,000 compounds, 0.33% hits; inhibition, % at 9.51 µM; recombinant Fam108B, FP-Rh probe fluorescence polarization;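 active means inhibition above the screen mean inhibition plus 3 SD, computed separately per campaign, cut at about 18% in these data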;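 further: inhibitors lower polarization as less probe binds the enzyme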
Numbers without * were called inactive; . = not tested or not shown. The list is not random: actives were taken first. Their share in the collection is about 1.9%.

SMILES | GSTO1 inh | PME-1 primary | LYPLA1 inh | LYPLA2 counter | PREPL inh | Fam108B counter
CC(C)=CCc1cc2c(=O)c3c(O)c4c(cc3oc2c(O)c1O)OC(C)C4(C)C (stereo not given) | 13 | 30* | -29 | -37 | 17 | -2
Cn1c(-c2sc(=S)n(-c3ccccc3)c2N)nc2ccccc21 | 0 | -2 | 0 | 1 | 1 | -2
COCCNC(=O)/C(C#N)=C/C=C/c1ccccc1[N+](=O)[O-] | 44* | -4 | -2 | -3 | 10 | 1
CCOC(=O)c1sc(NC(=O)Nc2cccc(Cl)c2)cc1C | -47 | 13 | -19 | -13 | 19 | 25*
O=c1oc2cc(O)ccc2c2ccccc12 | -3 | 5 | 0 | 4 | 0 | 3
O=S(=O)(O)c1cccc2cccc(Nc3ccccc3)c12 | 38* | 9 | -3 | 1 | -7 | 8
CCN(C(=O)COC(=O)c1cc2c(s1)CCCC2)c1c(N)n(Cc2ccccc2)c(=O)[nH]c1=O | . | . | . | . | 21 | .
CN1CCN(C2=C(Cl)C(=O)N(C3CCCCC3)C2=O)CC1 | 0 | 9 | 8 | 9 | 6 | 1
CCOc1ccc(N(CC(=O)NCCSCc2ccccc2)S(=O)(=O)c2ccccc2)cc1 | 1 | -6 | -6 | -2 | -7 | -6
CCCOc1ccc([C@@H]2C3CN(C(=O)OCC)CC=C3C(C#N)=C(N)C2(C#N)C#N)cc1OC (stereo not given in full) | 0 | 48* | -2 | -8 | 8 | 5
NC(=O)C1CCN(C2=C(NS(=O)(=O)c3ccc(Br)cc3)C(=O)c3ccccc3C2=O)CC1 | 35* | 7 | 0 | 11 | 18 | 2
CN(C1=C(NC(=O)c2ccc(Cl)cc2)C(=O)c2ccccc2C1=O)c1ccccc1 | 43* | 5 | -5 | 4 | 32 | 8
Cc1ccc(C(=O)Nc2cccc(S(=O)(=O)N3CCCC3)c2)o1 | . | -6 | 1 | -3 | 3 | .
CCn1c2ccccc2c2cc(NC(=O)c3ccc(C)c([N+](=O)[O-])c3)ccc21 | -40 | 37* | -9 | -10 | 12 | -3
COc1ccc(OC)c(NC(=O)COC(=O)COc2ccc(Nc3ccccc3)cc2)c1 | . | . | . | . | 29 | .
COc1ccc(C(=O)N(C)C2CCCCC2)cc1S(=O)(=O)N1CCOCC1 | . | 5 | 0 | -2 | 6 | .
CCN(CC)c1ccc(N=Cc2ccc(N(CC)CC)cc2O)cc1 | 57* | -4 | 0 | -5 | 21 | 4
COc1cccc(-c2nn(-c3ccccc3)cc2CN2CCCO2)c1 | -2 | -2 | 3 | 7 | 2 | 1
OC(CN1CCNCC1)Cn1ccc2ccccc21 (stereo not given) | 1 | 5 | 6 | 8 | 60* | 11
C#CCOCCOCCOCCNc1nc(N2CCN(C(=O)CCCCCCCCCCNC(=O)[C@H]([C@@H](C)CC)n3cc(CCCCCN)nn3)CC2)nc(N2CCN(C(=O)CCCCCCCCCCNC(=O)[C@@H]([C@H](C)CC)n3cc(CCCCCN)nn3)CC2)n1 | 2 | -9 | 7 | 57* | 59* | -7
Nc1ccc(Nc2nc(-c3ccncc3)cs2)cc1 | 13 | 7 | 0 | -5 | 44* | 2
CC(Oc1ccc([N+](=O)[O-])cc1)C(=O)NCCCN1CCOCC1 (stereo not given) | 6 | 5 | 3 | 10 | 13 | -1
CCN(CC)c1ccc(/C=C(\C#N)C(=O)NCc2ccco2)cc1 | 12 | -2 | 2 | 9 | 6 | -3
Cc1cc(/C=C2/C(=O)N(C)C(=S)N2C)c(C)n1C1CC1 | 1 | -22 | 0 | 1 | 11 | -6
CCC(CC)C(=O)OCC(=O)NC12CC3CC(CC(C3)C1)C2 | 37* | 4 | -1 | 0 | 0 | -4
SMILES | GSTO1 inh | PME-1 primary | LYPLA1 inh | LYPLA2 counter | PREPL inh | Fam108B counter
C[C@H](CO)N1C[C@H](C)[C@@H](CN(C)C(=O)NC2CCCCC2)Oc2ccc(NC(=O)Cc3ccccc3)cc2C1=O | . | . | . | . | 17 | .
Oc1[nH]c2ccccc2c1N=NC(=S)N1CCOCC1 | 36* | 1 | -2 | -4 | -4 | 2
Clc1cccc(/C=N/Nc2ncnc3ccccc23)c1 | -8 | 10 | -4 | 0 | 40 | 2
CCOc1ccc(C(=O)NC(C)CCc2ccccc2)cc1 (stereo not given) | -1 | 39* | -3 | -5 | 21 | -1
O=C(CSc1ccc(-c2ccccn2)nn1)NCc1ccc(F)cc1 | -12 | 4 | 0 | 2 | 27 | -8
CC1CCCCC1NC(=O)NC(=O)CCl (stereo not given) | 94* | -5 | -3 | 5 | 10 | -1
COC(C)c1oc2c(C)c3oc(=O)cc(C)c3cc2c1C (stereo not given) | 0 | -8 | -3 | 1 | 4 | 0
O=C(/C=C/c1ccc(O)c(O)c1)OC(Cc1ccc(O)c(O)c1)C(=O)O (stereo not given) | 55* | -10 | 0 | 2 | 2 | 1
Cc1ccc(NC(=S)NNC(=S)Nc2ccc(C)cc2C)cc1 | 47* | 2 | -1 | -1 | 14 | 2
CNC(=O)N(O)C1N(/N=C/c2ccc(SC)cc2)C(=S)SC1(C)C (stereo not given) | 2 | -1 | -1 | 5 | -5 | -3
COC(=O)CCC(=O)OC1(C)C(=O)C=C2C=C(C3CC3)N(c3ccccc3)C=C2C1=O (stereo not given) | 30 | 3 | -1 | 0 | 47* | 0
CCN(CC)S(=O)(=O)c1ccc(N/N=C/c2ccccc2OCC(=O)O)c([N+](=O)[O-])c1 | 4 | 23 | 2 | 6 | 16 | 5
C/C(=N\Nc1ccccc1C(=O)O)c1ccncc1 | -1 | 73* | 4 | -2 | 1 | -1
O=C(O)C1Nc2c(C(=O)N3CCOCC3)cccc2C2C=CCC12 (stereo not given) | 36* | -16 | -5 | -10 | 1 | 4
O=C1/C(=C/c2ccncc2)SC(=S)N1Nc1ccccc1 | 36* | 0 | 0 | 0 | -6 | 3
CC(C)(C)C(=O)/C(=C\c1ccc([N+](=O)[O-])cc1)n1cncn1 | 1 | -3 | 2 | 5 | 8 | 4
Cc1cc(=O)n(C2CCS(=O)(=O)C2)[nH]1 (stereo not given) | 74* | -3 | -1 | -4 | 13 | 3
Cc1ccc(Nc2nc(-c3cccnc3)nc3ccccc23)cc1 | -28 | -19 | -16 | -21 | 4 | -12
CN(c1ccccc1)S(=O)(=O)c1cccc(NC(=O)c2nn(C)c(=O)c3ccccc23)c1 | . | -35 | -23 | -42 | 4 | .
O=S(=O)(NCCc1ccccc1F)c1cccc(S(=O)(=O)N2CCOCC2)c1 | 43* | 3 | 3 | 5 | 15 | -2
O=[N+]([O-])c1cccc(C2Nc3cccc4cccc(c34)N2)c1 | 27 | 21 | -5 | 2 | 21 | 21*
S=c1nc[nH]c2c1sc1nc(N3CCOCC3)c3c(c12)CCCC3 | 0 | 2 | -2 | 4 | 2 | 1
Oc1ccc(N=C/C=C/c2ccc(Br)cc2)cc1-c1nc2ccccc2s1 | 36* | 2 | 1 | 4 | 14 | 12
COc1ccc2c(CC(=O)OCc3nc4ccsc4c(=O)[nH]3)coc2c1 | . | . | . | . | 0 | .
Cc1ccc(C(=O)Nc2ccc3c(c2)C(=O)N(CC2CCCO2)C3=O)cc1 (stereo not given) | -2 | -9 | -1 | -3 | 2 | 1
Cc1ccc(-c2nnc(Nc3ccc4c(c3)OCO4)c3ccccc23)cc1S(=O)(=O)NC(C)C | 5 | 20 | -3 | 6 | 50* | 7

High-throughput results (PubChem BioAssay)
